Reference: PubChem BioAssay (NCATS)
Inconclusive results are not listed. Calls of active or inactive are those of the source. Unless noted, calls follow the shape of the dose curve; as a rule, active = well fitted curve in the direction sought with a large enough effect; inconclusive = small, poorly fitted or top-dose-only effect, or another doubt; inactive = no such curve, though single readings can be large; an effect the other way counts as inactive or inconclusive.

Columns and labels:
[1] = target: Lysosomal acid glucosylceramidase (Homo sapiens) (UniProt P04062); test: Glucocerebrosidase-p2 (AID 348; in the data active = potency below about 10 µM; also: potency is read from the fitted curve at half-maximal effect); conditions: purified GBA, blue fluorogenic substrate, 40 min
Sequence of Lysosomal acid glucosylceramidase (Homo sapiens) (P04062 whole entry, looked up): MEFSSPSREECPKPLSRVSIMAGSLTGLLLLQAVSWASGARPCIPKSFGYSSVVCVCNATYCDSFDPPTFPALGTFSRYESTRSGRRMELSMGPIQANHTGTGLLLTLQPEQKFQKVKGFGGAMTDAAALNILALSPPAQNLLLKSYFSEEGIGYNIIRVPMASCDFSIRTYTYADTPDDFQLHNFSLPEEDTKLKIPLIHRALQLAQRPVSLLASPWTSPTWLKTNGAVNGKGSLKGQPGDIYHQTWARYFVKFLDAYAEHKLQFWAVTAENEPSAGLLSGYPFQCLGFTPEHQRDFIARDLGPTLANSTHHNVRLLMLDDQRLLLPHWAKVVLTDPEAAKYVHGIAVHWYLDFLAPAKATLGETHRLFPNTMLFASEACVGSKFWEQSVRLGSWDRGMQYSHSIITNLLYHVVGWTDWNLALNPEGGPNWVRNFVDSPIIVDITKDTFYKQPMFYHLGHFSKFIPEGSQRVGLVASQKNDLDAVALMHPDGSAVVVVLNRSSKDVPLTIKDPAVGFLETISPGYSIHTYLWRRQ
In short: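 Compounds titrated from 0.6 nM upwards against 0.2 nM enzyme in pH 5.9 citric acid/KH2PO4, taurocholate, tween-20; blue fluorogenic substrate 80 uM, 40 min room temperature, stopped and read Ex 365/Em 440 for AC50.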

[2] = AP1 Signaling Pathway (AID 357; active = well fitted curve in either direction with a large enough effect, not every such curve was filed as active;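 also: ME-180 reporter cells stimulated with EGF at its EC50 level; % is scaled to controls: 0 for no effect and ±100 for the full control effect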); conditions: ME-180 AP-1-bla reporter, EGF-induced, beta-lactamase ratio, 5 h; at 7.69 µM (top of the series) unless noted
In short: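 In this screen, ME-180 cells in Opti-MEM with 0.5% dialyzed FBS received EC50 EGF and compound titrations for 5 h. AP-1 reporter beta-lactamase was detected via CCF4 ratio, giving AC50 for positive and negative modulators.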

[3] = target: Cytochrome P450 1A2 (Homo sapiens) (UniProt P05177); test: p450-cyp1a2 (AID 410; calls by dose curve; also: potency is read from the fitted curve at half-maximal effect;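 as to activity change, negative = inhibition: -100% = full effect of reference inhibitor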); conditions: recombinant CYP1A2, luciferin-ME demethylation, luminescence; series mostly up to 57 µM
Sequence of Cytochrome P450 1A2 (Homo sapiens) (P05177 whole entry, looked up): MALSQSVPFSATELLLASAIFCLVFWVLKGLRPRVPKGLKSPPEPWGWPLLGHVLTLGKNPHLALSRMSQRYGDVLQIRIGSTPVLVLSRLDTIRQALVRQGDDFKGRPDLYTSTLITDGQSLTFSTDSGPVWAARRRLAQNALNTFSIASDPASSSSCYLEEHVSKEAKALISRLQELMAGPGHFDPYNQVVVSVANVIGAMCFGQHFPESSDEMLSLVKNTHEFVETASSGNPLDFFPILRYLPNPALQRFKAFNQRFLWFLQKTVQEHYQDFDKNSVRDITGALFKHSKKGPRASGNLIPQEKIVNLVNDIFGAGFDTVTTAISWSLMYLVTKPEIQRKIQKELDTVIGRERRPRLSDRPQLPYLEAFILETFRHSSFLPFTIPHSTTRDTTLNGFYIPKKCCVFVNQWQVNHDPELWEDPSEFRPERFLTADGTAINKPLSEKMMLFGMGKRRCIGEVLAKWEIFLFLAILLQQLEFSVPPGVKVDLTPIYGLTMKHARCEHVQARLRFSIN
In short: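 Human CYP1A2 (20nM) demethylated Luciferin-ME at its Km (100uM) in 100mM KPO4. After 10 min compound preincubation, NADPH regeneration ran the reaction 60 min at room temperature. Luciferin was read by luminescence, normalized to 57 uM furafylline.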

[4] = NFAT Signaling Pathway (AID 444; active = well fitted curve in either direction with a large enough effect, not every such curve was filed as active;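 also: carbachol stimulus at about its EC50 of 1 µM final; % is scaled to controls: 0 for no effect and ±100 for the full control effect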); conditions: Jurkat NFAT-bla M1, carbachol, beta-lactamase ratio, 5 h; at 7.69 µM (top of the series) unless noted
In short: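 Jurkat cells carrying an NFAT-driven β-lactamase reporter and co-transfected muscarinic M1 receptor were treated with compound plus carbachol (1 uM final, an EC50 level) for 5 h at 37 °C. CCF4 loading followed for 1 h at RT; 460/530 nm ratio gave %activity.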

[5] = Stat Signaling Pathway (AID 446; active = well fitted curve in either direction with a large enough effect, not every such curve was filed as active;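 also: ME-180 cervical cancer cells given 40 pM IL-6 alongside compound; SIE-controlled beta-lactamase reporter measured as 460/530 nm FRET emission ratio; % is scaled to controls: 0 for no effect and ±100 for the full control effect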); conditions: ME-180 SIE beta-lactamase reporter, IL-6 stimulated, 5 h; at 7.69 µM (top of the series) unless noted
In short: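 ME-180 SIE-bla cells; overnight plating; cpd + IL-6 40 pM, 5 h, 37 C; LiveBLAzer 2.5 h RT; 460/530 nm emission ratio. Normalized to 300 pM IL-6 and 125 nM JAK inhibitor controls.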

[6] = target: Glucocorticoid receptor (Homo sapiens) (UniProt P04150); test: GR-GFP Redistribution (AID 450;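 active = compounds whose dose series gives a full or clear partial fitted curve of increased nuclear translocation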; also: potency is read from the fitted curve at half-maximal effect); conditions: U2OS GR-GFP nuclear translocation, laser cytometry, 2 h
Sequence of Glucocorticoid receptor (Homo sapiens) (P04150 whole entry, looked up, the tested form may be a part): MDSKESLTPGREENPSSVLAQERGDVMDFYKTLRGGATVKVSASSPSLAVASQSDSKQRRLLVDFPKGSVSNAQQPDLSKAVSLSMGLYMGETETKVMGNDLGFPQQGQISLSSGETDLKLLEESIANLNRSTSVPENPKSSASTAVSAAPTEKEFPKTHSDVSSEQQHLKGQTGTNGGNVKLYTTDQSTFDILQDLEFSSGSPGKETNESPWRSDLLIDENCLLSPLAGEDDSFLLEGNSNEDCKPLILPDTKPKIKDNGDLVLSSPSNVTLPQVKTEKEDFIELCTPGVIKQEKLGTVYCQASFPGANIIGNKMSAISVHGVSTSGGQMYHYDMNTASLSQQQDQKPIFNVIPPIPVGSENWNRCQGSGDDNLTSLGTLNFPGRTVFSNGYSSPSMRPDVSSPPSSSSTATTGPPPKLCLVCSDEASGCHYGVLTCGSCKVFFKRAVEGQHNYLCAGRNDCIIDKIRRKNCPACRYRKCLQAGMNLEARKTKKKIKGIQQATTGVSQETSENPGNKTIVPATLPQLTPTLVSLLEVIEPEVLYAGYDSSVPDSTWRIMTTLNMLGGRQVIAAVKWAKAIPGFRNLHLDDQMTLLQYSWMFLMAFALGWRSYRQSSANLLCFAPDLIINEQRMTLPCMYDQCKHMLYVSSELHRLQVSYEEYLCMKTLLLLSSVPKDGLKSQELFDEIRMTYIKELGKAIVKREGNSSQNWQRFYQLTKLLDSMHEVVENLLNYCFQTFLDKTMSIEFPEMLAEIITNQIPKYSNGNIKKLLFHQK

[7] = target: Glucocorticoid receptor (Homo sapiens) (UniProt P04150); test: GR-EFC Redistribution (AID 451; calls by dose curve; also: potency is read from the fitted curve at half-maximal effect); conditions: CHO-K1 GR-EFC translocation, beta-gal luminescence, 2 h
In short: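 CHO-K1 cells stably expressing nuclear-localized β-gal enzyme acceptor and GR fused C-terminally to the enzyme donor fragment; ligand-driven nuclear translocation restores β-gal by complementation. Compounds titrated up to 46 uM final, 2 h at 37 °C; luminescence read.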

[8] = target: Mitogen-activated protein kinase 10 (Mus musculus) (UniProt Q61831); test: JNK3 AlphaScreen Assay (AID 530; active = well fitted curve in either direction with a large enough effect, not every such curve was filed as active;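 also: kinase came from lysate of stimulated human HepG2 cells; signal reports phosphorylation of biotinylated GST-cJun 1-79 at Ser73 with 10 µM ATP; % is scaled to controls: 0 for no effect and ±100 for the full control effect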); conditions: JNK3 lysate, c-Jun phosphorylation; series mostly up to 57.1 µM
In short: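 JNK3 came from HepG2 lysates pre-activated with IL-1beta and TNF-alpha and phosphorylated biotinylated GST-cJun (1-79) at 10 uM ATP, pH 7.6, room temperature. Compounds were titrated. AlphaScreen signal used anti-phospho-cJun (Ser73) antibody.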

[9] = target: 3',5'-cyclic-AMP phosphodiesterase 4B (Homo sapiens) (UniProt Q07343); test: qHTS Assay for Inhibitors of PDE-IV (AID 607; active = well fitted activation curve with a large enough effect in the main read-out, with a control signal flat, not every such curve was filed as active; also: % of control where 0% means no effect); conditions: HEK293 ACTOne CNG channel cells, membrane potential fluorescence; series mostly up to 22.9 µM
Sequence of 3',5'-cyclic-AMP phosphodiesterase 4B (Homo sapiens) (Q07343 whole entry, looked up): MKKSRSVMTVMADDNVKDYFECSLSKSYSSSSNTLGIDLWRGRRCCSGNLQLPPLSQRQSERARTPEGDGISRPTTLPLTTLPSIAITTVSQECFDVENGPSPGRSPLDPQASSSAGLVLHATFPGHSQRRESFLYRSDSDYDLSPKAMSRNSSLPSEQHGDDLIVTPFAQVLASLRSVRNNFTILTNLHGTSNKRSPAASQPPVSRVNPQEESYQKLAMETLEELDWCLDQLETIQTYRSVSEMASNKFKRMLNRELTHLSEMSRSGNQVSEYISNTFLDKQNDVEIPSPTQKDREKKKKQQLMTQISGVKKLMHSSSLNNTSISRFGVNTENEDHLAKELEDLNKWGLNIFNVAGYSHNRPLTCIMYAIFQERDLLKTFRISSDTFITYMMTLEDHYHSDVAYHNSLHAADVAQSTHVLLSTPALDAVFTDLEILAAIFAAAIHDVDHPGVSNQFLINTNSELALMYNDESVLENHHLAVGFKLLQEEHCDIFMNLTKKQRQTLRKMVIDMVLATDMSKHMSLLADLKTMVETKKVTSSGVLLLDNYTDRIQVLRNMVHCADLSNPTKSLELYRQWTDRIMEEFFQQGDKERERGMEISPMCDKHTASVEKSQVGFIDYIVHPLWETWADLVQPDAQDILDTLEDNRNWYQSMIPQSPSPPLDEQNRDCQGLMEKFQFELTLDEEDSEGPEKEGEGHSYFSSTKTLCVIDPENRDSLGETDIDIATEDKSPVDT
In short: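 ACTOne HEK293 cells carry a modified cAMP-gated CNG channel and express endogenous PDE4; plated 1000 cells/well, compounds up to 22.9 uM final. Membrane-potential dye fluorescence (ex 535/em 590) was read; parental cells received 10 uM forskolin + 100 uM RO 20-1724.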

[10] = target: Cytochrome P450 3A4 (Homo sapiens) (UniProt P08684); test: qHTS Assay for Activators of Cytochrome P450 3A4 (AID 885); conditions: recombinant CYP3A4, Luciferin-PPXE luminescence, 60 min; series mostly up to 57.1 µM; also: nearly all actives have a fitted effect of over 65% in size
Sequence of Cytochrome P450 3A4 (Homo sapiens) (P08684 whole entry, looked up): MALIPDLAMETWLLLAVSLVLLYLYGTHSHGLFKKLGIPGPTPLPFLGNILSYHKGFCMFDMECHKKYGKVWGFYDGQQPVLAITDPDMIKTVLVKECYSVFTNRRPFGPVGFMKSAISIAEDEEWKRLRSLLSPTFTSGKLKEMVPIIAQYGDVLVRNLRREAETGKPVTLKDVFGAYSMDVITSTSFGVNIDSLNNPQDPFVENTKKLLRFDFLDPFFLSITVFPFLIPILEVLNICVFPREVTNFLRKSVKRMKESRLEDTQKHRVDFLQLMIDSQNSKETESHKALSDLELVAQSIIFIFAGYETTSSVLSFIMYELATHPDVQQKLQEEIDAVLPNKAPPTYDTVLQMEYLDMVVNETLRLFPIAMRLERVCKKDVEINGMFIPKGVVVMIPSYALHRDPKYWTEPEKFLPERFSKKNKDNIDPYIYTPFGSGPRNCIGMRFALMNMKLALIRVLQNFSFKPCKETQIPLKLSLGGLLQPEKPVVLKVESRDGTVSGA
In short: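 20nM CYP3A4 + 25uM Luciferin-PPXE (=KM), 200mM KPO4; cpd 10 min RT; NADPH regen, 60 min RT; stop w/ detection buffer, 20 min; luminescence. Normalized to 57 uM ketoconazole.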

[11] = Confirmation and Secondary Assay for Modulators of Hemoglobin Beta Chain Splicing at IVS2 654 locus (AID 910); conditions: HeLa EGFP-654 splicing reporter, GFP fluorescence, 48 h; series mostly up to 38.3 µM;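 also: per-well total GFP intensity by laser scanning cytometry after 2-day treatment; % of control where 0% means no effect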
In short: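 HeLa cells stably carrying EGFP interrupted by mutant beta-globin IVS2-654 intron (CMV-driven) were treated with compound for 2 days at 37C; corrected splicing was scored as total peak GFP intensity per well (488 nm excitation, 500-520 nm emission).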

[12] = Confirmation and Secondary Assay for Modulators of Hemoglobin Beta Chain Splicing at IVS2 705 locus (AID 930); conditions: HeLa EGFP-705 splicing reporter, GFP fluorescence, 48 h; series mostly up to 38.3 µM;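 also: HeLa cells stably expressing the EGFP-705 splicing reporter; GFP fluorescence per well restored by corrected splicing of the IVS2-705 intron in EGFP; % of control where 0% means no effect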
In short: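 Splice-correction reporter: EGFP cDNA split by beta-globin intron 2 bearing the 705 mutation, stably in HeLa. Compound incubation 2 days, 37C; fluorescent objects 5-250 µm summed per well.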

[13] = qHTS Assay for Lipid Storage Modulators (AID 1519; calls by dose curve); conditions: Drosophila S3 cells, BODIPY lipid droplet/cell ratio, laser cytometry, cells loaded with oleic acid; for activity change, negative = inhibition: at 57.5 µM (top of the series)
In short: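 Cells seeded at 5,000 per well were treated with compounds over a concentration series and loaded with oleic acid (400 uM, as added). Lipid droplet fluorescence (488 nm excitation, 500-530 nm channel) was read by laser-scanning cytometry and normalized to 20 uM Triacsin C.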

[14] = Primary qHTS for small molecule stabilizers of the endoplasmic reticulum resident proteome: Secreted ER Calcium Modulated Protein (SERCaMP) assay (AID 1508630); conditions: SH-SY5Y GLuc-SERCaMP (Gaussia luciferase released on ER calcium loss) secretion, thapsigargin, luminescence; series mostly up to 38.4 µM; also: % is scaled to controls: 0 for no effect and ±100 for the full control effect
In short: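 GLuc-SERCaMP-expressing SH-SY5Y cells, pretreated 16 h with compound, are challenged with thapsigargin to empty ER calcium stores; after 4 h, coelenterazine is added directly to the medium and luminescence is imaged.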

[15] = target: Ubiquitin carboxyl-terminal hydrolase 1 (Homo sapiens) (UniProt O94782); test: Inhibitors of USP1/UAF1: Pilot qHTS (AID 504865); conditions: purified USP1/UAF1, Ub-rhodamine cleavage fluorescence; series mostly up to 54.9 µM;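 also: rhodamine fluorescence freed from ubiquitin-rhodamine substrate followed over time; top concentration of the series differs between compounds; % is scaled to controls: 0 for no effect and ±100 for the full control effect; nearly all actives have a fitted effect of over 35% in size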
Sequence of Ubiquitin carboxyl-terminal hydrolase 1 (Homo sapiens) (O94782 whole entry, looked up): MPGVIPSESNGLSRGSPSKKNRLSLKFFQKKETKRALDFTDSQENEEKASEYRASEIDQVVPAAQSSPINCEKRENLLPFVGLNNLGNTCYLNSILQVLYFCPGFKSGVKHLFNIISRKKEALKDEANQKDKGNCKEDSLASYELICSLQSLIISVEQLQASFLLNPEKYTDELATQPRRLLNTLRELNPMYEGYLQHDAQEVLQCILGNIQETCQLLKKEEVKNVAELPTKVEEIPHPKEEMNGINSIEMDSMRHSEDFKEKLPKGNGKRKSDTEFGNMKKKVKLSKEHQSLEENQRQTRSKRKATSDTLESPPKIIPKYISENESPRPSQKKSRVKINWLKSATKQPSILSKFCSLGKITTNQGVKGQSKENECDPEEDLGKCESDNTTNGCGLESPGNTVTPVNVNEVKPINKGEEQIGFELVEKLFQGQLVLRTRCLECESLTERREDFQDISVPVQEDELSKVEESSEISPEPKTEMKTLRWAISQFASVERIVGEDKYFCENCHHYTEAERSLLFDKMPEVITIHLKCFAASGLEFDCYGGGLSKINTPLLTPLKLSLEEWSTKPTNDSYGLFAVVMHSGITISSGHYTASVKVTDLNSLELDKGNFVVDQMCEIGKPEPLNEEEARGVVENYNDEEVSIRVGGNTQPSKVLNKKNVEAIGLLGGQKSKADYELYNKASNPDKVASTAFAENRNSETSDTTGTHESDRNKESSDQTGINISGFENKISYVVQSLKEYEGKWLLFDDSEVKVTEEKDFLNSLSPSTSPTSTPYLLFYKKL
In short: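 Enzyme-free wells gave the negative control, while test wells held 1nM USP1/UAF1 preincubated with compound for 15 min at room temperature. Ub-Rho at 150nM final started the reaction, and fluorescence at 480/540 nm was recorded kinetically.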

[16] = target: Cytochrome P450 3A4 (Homo sapiens) (UniProt P08684); test: qHTS Assay for Inhibitors and Substrates of Cytochrome P450 3A4 (AID 884); conditions: recombinant CYP3A4, Luciferin-PPXE luminescence; series mostly up to 57.1 µM; also: potency is read from the fitted curve at half-maximal effect; nearly all actives have a fitted effect of over 50% in size
In short: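 20 nM human CYP3A4 with 25 uM Luciferin-PPXE (at KM) in 200 mM KPO4, preincubated 10 min with compound; NADPH regeneration started a 60 min RT reaction. Luciferin detected by luminescence, normalized to 57 uM ketoconazole as full inhibition.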

[17] = measured here: cell count channel max response
[18] = measured here: lipid channel max response

| Compound | Potency [1] | activity change, negative = inhibition [2] | Potency [3] | activity change, negative = inhibition [4] | activity, negative = inhibition [5] | Potency [6] | Potency [7] | outcome [8] | Potency [9] | Potency [10] | outcome [11] | outcome [12] | activity change, negative = inhibition [13] | max response [13, 17] | max response [13, 18] | Potency [14] | Potency [15] | Potency [16] |
| --- | --- | --- | --- | --- | --- | --- | --- | --- | --- | --- | --- | --- | --- | --- | --- | --- | --- | --- |
| COc1cccc(-c2ccc3ncnc(NC4CCNCC4)c3c2)c1 | > 11.4 µM (inactive) | 2.29% (inactive) | 20 µM (active) | 13.6% (inactive) | -1.25% (inactive) | > 46 µM (inactive) | > 46 µM (inactive) | inactive | inactive | inactive | inactive | inactive | 7.49% (inactive) | -3.29% | 2.37% | inactive |  |  |
| CN(C)Cc1ccccc1-c1cc(Nc2ccccc2)ncn1 | > 11.4 µM (inactive) | 1.09% (inactive) | 15.8 µM (active) | -10.2% (inactive) | 9.68% (inactive) | > 46 µM (inactive) | > 46 µM (inactive) | inactive | inactive |  | inactive | inactive | 4.87% (inactive) | 5.64% | 12.4% | inactive | inactive |  |
| O=C(O)C1CCN(c2ncnc3ccc(-c4ccccc4C(F)(F)F)cc23)CC1 | > 11.4 µM (inactive) | -20.1% (inactive) | inactive | 6.97% (inactive) | -9.2% (inactive) | > 46 µM (inactive) | > 46 µM (inactive) | inactive |  | inactive | inactive |  | 4.82% (inactive) | 14.4% | 20.7% | inactive | inactive |  |
| Cc1cccc(CNc2ccnc(-c3ccoc3)n2)c1 | > 11.4 µM (inactive) | 0.94% (inactive) | 2 µM (active) | 0.371% (inactive) | 6.16% (inactive) | > 46 µM (inactive) | > 46 µM (inactive) | inactive | inactive | inactive | inactive | inactive | 6.91% (inactive) | 1.7% | 4.61% | inactive |  |  |
| COc1ccccc1-c1cc(NCc2cccnc2)ncn1 | > 11.4 µM (inactive) | -6.59% (inactive) | 0.316 µM (active) | -4.97% (inactive) | 0.807% (inactive) | > 46 µM (inactive) | > 46 µM (inactive) | inactive |  | inactive | inactive | inactive | 4.96% (inactive) | 9.53% | 19.3% | inactive | inactive | 5.01 µM (active) |
| COc1ccc(-n2c(=O)c(-c3cn(C)c4ccccc34)nc3cnc(OC)nc32)cc1 | > 11.4 µM (inactive) | -6.77% (inactive) | inactive | -7.96% (inactive) | 5.87% (inactive) | > 9.22 µM (inactive) | > 46 µM (inactive) | inactive | inactive | inactive |  |  | -13.3% (inactive) | 4.94% | -9.54% | inactive |  | 1.58 µM (active) |
